We go through 19 molecules from PubChem BioAssay (NCATS).

Test [1] can be described thus: Primary qHTS for small molecule stabilizers of the endoplasmic reticulum resident proteome: Secreted ER Calcium Modulated Protein (SERCaMP) assay (AID 1508630). For activity change, negative = inhibition: % is set by controls: 0 for no effect and ±100 for the full control effect. Note: potency is the fitted concentration of half-maximal effect. The essentials:
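GLuc-SERCaMP-expressing SH-SY5Y cells, pretreated 16 h with compound, are challenged with thapsigargin to empty ER calcium stores; after 4 h, coelenterazine is added directly to the medium and luminescence is imaged.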
In general terms: qHTS replaces the single test concentration by a dilution series.

The target in test [2] is Cytochrome P450 2D6 (Homo sapiens) (UniProt P10635). In words: Cytochrome P450 family 2 subfamily D member 6 (CYP2D6) small molecule antagonists: luciferase biochemical (cell-free) qHTS assay (AID 1645840; active = well fitted curve in the direction sought with a large enough effect in the repeat runs; an effect the other way counts as inactive or inconclusive; note: nearly all actives have a fitted effect of over 55% in size; note: potency is the fitted concentration of half-maximal effect; for activity change, negative = inhibition: % is set by controls: 0 for no effect and ±100 for the full control effect). The essentials:
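P450-Glo luminescent screen: recombinant CYP2D6 enzyme–proluciferin substrate mix preincubated with compound 10 min at room temperature, then NADPH regeneration added for 1 h at room temperature. Detection reagent added for 20 min; luciferin light read as relative luminescence units.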

Test [3] addresses Cytochrome P450 2C9 (Homo sapiens) (UniProt P11712). In words: Cytochrome P450 family 2 subfamily C member 9 (CYP2C9) small molecule antagonists: luciferase biochemical (cell-free) qHTS assay (AID 1645842; active = well fitted curve in the direction sought with a large enough effect in the repeat runs; an effect the other way counts as inactive or inconclusive; note: nearly all actives have a fitted effect of over 55% in size; note: potency is the fitted concentration of half-maximal effect). Put shortly:
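Luminescence, after 20 min with luciferin detection reagent, reflected CYP2C9 turnover during a 1 h NADPH-driven reaction at 37C. Enzyme-substrate mix contained 0.4% bovine serum albumin and was preincubated with compound 10 min at room temperature.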

Test [4] addresses N-terminal Xaa-Pro-Lys N-methyltransferase 1 (Homo sapiens) (UniProt Q9BV86). In words: Confirmatory qHTS for Inhibitors of N-terminal methyltransferase 1 (NTMT1): MTaseGlo Assay (AID 1645874).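 Note: luminescence from SAH made as NTMT1 methylates SPKRIA peptide using SAM; 0% = DMSO control and -100% = no-enzyme control; nearly all actives have a fitted effect of over 65% in size.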 The essentials:
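Luminescent MTase-Glo read-out of SAH. 125 nM NTMT1, 100 uM SAM, 1 uM SPKRIA substrate, 30 min RT reaction after 15 min compound preincubation. Normalized to no-enzyme and DMSO controls; Hill fit.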

Test [5] can be described thus: Primary qHTS for inhibitors of nuclear receptor binding SET domain protein 2 (NSD2) in an isogenic RCH-ACV NSD2 p.E1099K mutant (9B) (AID 1645876). For activity change, negative = viability loss: % is set by controls: 0 for no effect and ±100 for the full control effect. Note: nearly all actives have a fitted effect of over 70% in size. Note: potency is the fitted concentration of half-maximal effect.
The nature of test [6]: Primary qHTS for inhibitors of nuclear receptor binding SET domain protein 2 (NSD2) in an RCH-ACV wild type WT cells (2C) (AID 1645877). Note: nearly all actives have a fitted effect of over 70% in size. Note: potency is the fitted concentration of half-maximal effect.
A short description of test [7]: A High-Content qHTS Against Drug Library for the Identification of Small Molecules that Inhibit DYT1 Early Onset Primary Dystonia-Associated Cell Pathology (AID 1645839; calls by dose curve). The essentials:
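In this high-content image screen, delE TorsinA mislocalization in inducible Flp-In 293 cells is scored as %pathology, with cell count serving as the counterscreen. Compound exposure lasts 48 h under tetracycline induction in reduced-serum medium.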

In test [8] the target is Catechol O-methyltransferase (Homo sapiens) (UniProt P21964). Description: Confirmatory Screen for Target Class Profiling of Small Molecule Inhibitors of Methyltransferases (AID 1745852; calls by dose curve; for activity change, negative = inhibition: % is set by controls: 0 for no effect and ±100 for the full control effect). The conditions noted are these: MTase-Glo luminescence, SAH detection, recombinant enzyme; measured here: COMT max response; stronger effect = lower value.
Sequence of Catechol O-methyltransferase (Homo sapiens) (P21964 whole entry, looked up): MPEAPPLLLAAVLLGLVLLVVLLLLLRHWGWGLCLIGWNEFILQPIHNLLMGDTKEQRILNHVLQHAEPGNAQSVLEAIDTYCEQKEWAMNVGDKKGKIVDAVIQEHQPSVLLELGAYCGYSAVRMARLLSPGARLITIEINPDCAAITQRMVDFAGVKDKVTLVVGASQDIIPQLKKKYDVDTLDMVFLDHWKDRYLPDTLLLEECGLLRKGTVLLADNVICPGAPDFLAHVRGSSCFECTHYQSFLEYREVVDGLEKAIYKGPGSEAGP
Test [9] addresses Guanidinoacetate N-methyltransferase (Homo sapiens) (UniProt Q14353). The test is described as above. To be noted: MTase-Glo luminescence, SAH detection, recombinant enzyme; activity change, negative = inhibition: at 57.3 µM (top of the series) unless noted.
The target of test [10] is Cytochrome P450 3A4 (Homo sapiens) (UniProt P08684). In words: Cytochrome P450 family 3 subfamily A member 4 (CYP3A4) small molecule antagonists: luciferase qHTS assay (AID 1645841; active = well fitted curve in the direction sought with a large enough effect in the repeat runs; an effect the other way counts as inactive or inconclusive; note: nearly all actives have a fitted effect of over 45% in size). Put shortly: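 Luminescent CYP3A4 activity readout: compounds plus enzyme-substrate mix 10 min at room temperature, reaction started with NADPH regenerating system for 1 h, stopped with detection reagent, read after 20 min. Ketoconazole served as control.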
Sequence of Cytochrome P450 3A4 (Homo sapiens) (P08684 whole entry, looked up): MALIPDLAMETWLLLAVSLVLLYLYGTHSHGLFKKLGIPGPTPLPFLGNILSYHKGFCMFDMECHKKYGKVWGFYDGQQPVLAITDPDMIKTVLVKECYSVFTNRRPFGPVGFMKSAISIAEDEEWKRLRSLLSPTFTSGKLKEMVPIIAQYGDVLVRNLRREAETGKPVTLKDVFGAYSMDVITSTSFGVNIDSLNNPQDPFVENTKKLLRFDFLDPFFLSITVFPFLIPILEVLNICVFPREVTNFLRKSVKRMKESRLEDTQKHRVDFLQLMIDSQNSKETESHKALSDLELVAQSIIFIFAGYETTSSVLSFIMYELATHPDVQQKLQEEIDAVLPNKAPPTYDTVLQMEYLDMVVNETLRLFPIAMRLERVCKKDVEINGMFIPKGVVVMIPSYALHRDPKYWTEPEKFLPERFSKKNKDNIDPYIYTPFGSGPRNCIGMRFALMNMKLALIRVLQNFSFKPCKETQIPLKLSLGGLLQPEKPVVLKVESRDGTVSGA

The structures appear in SMILES notation. “And” between values parts separate entries of the source, which are not always exact repeats. Equal entries are not always repeated. Records with an inconclusive call do not appear. More than one record can exist for a structure, and the calls need not agree. The source made the active and inactive calls. Unless noted, calls come from the whole dose curve; as a rule, active = well fitted curve in the direction sought with a large enough effect; inconclusive = small, poorly fitted or top-dose-only effect, or another doubt; inactive = no such curve, though single readings can be large; an effect the other way counts as inactive or inconclusive.

Sequence of Cytochrome P450 2D6 (Homo sapiens) (P10635 whole entry, looked up): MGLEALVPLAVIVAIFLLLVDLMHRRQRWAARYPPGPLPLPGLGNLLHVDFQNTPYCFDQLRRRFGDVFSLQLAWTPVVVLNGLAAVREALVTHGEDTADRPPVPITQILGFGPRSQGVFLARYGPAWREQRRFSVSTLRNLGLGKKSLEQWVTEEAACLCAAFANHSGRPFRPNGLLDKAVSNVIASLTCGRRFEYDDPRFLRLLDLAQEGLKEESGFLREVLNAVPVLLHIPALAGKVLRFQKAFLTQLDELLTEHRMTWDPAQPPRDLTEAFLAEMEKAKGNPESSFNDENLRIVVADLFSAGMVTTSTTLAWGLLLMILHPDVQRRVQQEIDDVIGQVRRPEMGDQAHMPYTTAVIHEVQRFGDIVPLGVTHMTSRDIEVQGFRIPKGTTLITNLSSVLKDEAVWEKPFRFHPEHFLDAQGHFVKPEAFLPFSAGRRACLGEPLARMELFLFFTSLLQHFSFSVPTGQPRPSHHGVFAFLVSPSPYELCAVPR
Sequence of Cytochrome P450 2C9 (Homo sapiens) (P11712 whole entry, looked up): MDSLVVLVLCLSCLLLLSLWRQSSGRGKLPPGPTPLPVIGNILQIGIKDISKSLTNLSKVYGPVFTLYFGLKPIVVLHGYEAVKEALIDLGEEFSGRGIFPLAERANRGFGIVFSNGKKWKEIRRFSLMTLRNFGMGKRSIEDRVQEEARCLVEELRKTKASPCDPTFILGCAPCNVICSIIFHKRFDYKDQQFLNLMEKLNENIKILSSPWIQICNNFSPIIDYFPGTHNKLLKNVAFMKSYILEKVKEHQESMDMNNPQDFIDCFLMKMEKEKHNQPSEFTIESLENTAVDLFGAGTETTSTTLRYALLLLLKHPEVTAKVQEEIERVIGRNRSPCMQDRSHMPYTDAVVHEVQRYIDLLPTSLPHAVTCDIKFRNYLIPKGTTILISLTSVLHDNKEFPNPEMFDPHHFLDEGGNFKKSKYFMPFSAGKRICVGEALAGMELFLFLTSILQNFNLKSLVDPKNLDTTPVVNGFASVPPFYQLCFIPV
Sequence of N-terminal Xaa-Pro-Lys N-methyltransferase 1 (Homo sapiens) (Q9BV86 whole entry, looked up): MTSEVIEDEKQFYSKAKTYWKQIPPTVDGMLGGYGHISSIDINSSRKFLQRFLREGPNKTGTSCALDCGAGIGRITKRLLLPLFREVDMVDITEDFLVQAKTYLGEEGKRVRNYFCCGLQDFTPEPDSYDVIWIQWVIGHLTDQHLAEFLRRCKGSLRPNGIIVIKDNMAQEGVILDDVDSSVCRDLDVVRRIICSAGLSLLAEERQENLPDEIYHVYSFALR

Turning to `Clc1ccc(Nc2nnc(Cc3ccncc3)c3ccccc23)cc1`, the Potency result in [1] and in test [4] was “inactive” throughout. Moreover, the Potency in test [2] was 0.0174 µM (active); in test [3] it was 0.049 µM (active); in test [5], 15 µM (active) and 9.34 µM (active); in [6], 13.3 µM (active) and 8.33 µM (active).

In the case of `COc1cc(Oc2ccnc3cc(OC)c(OC)cc23)ccc1NC(=O)NC(C)c1nccs1` (stereo not drawn), the Potency result in test [1] and in test [2] was “inactive” throughout. Also, the Potency was 0.601 µM (active) in test [3]; “inactive and 13.2 µM (active)” in [5]; “inactive and 8.33 µM (active)” in test [6].

Turning to `Nc1nc2[nH]cc(CCc3ccc(C(=O)N[C@@H](CCC(=O)O)C(=O)O)cc3)c2c(=O)[nH]1`, in test [1], the Potency entry is “inactive”. Further, the Potency in test [5] and in [6] was 0.296 µM (active) each time.

Consider `CNC(=O)c1ccccc1Sc1ccc2c(/C=C/c3ccccn3)n[nH]c2c1`, for which the Potency result in test [1] and in test [7] was “inactive” in each case. For the same molecule, the Potency in test [3] was 3.47 µM (active); in test [5], 750 nM (active) and 916 nM (active) and 4.17 µM (active); in [6], 531 nM (active) and 1.03 µM (active) and 833 nM (active).

With `COc1c(Cl)cc2c([nH]c3cnccc32)c1NC(=O)c1cccnc1C`, the Potency result in test [1] was “inactive”. For the same molecule, the Potency in [5] and in test [6] was 9.34 µM (active) each time.

For `CCCCCCCc1ccc(CCc2cccc(O)c2C(=O)O)cc1`, the Potency entry in test [1] was “inactive”. Further, in test [8], the activity is -2.12%. Also, the activity change, negative = inhibition in test [9] is -1.62%.

Regarding `CCC(C)(C)C(=O)O[C@H]1C[C@@H](C)C=C2C=C[C@H](C)[C@H](CC[C@@H]3C[C@@H](O)CC(=O)O3)[C@H]21`, the Potency entry in test [1] was “inactive”. Besides, the Potency in test [5] and in test [6] was 8.33 µM (active) in each case.

`CCN(CCCO)CCCOc1ccc2c(Nc3cc(CC(=O)Nc4cccc(F)c4)[nH]n3)ncnc2c1`: in test [10], the Potency entry is “inactive”.

As to `COc1ccccc1-c1cccc(-c2c(O)c3cc(C#N)c(Cl)cc3[nH]c2=O)c1`, the Potency entry in [1], in test [5] and in test [6] was “inactive” each time. The Potency in test [3] was 35.5 µM (active).

Turning to `OC[C@H](Cc1ccccc1)Nc1nc(Oc2ccc3c(c2)CCC3)nc2c1ncn2Cc1ccc(-c2ccccc2)cc1`, the Potency entry in test [1] and in [2] was “inactive” in each case. For the same molecule, the activity in test [8] is -10.9%. The activity change, negative = inhibition in [9] is -8.58%.

As to `CN([C@@H](Cc1ccc(OS(=O)(=O)c2cccc3cnccc23)cc1)C(=O)N1CCN(c2ccccc2)CC1)S(=O)(=O)c1cccc2cnccc12`, the activity change, negative = viability loss in [5] was 7.52% [at 4.96 µM] (inactive).

For the molecule `CCc1cc(Nc2nccc(-c3c(-c4ccc(OC)c(C(=O)Nc5c(F)cccc5F)c4)nc4ccccn34)n2)c(OC)cc1N1CCC(N2CCN(S(C)(=O)=O)CC2)CC1`, the Potency is 0.006 µM (active) in [1]; “inactive and 5.9 µM (active)” in test [6].

On to `CC(C)c1onc(-c2c(Cl)cccc2Cl)c1COc1ccc(/C=C/c2cccc(C(=O)O)c2)c(Cl)c1`, for which the Potency result in test [1] and in test [5] was “inactive” in each case.

For the molecule `Oc1cccc(-c2nc(N3CCOCC3)c3oc4ncccc4c3n2)c1`, the Potency entry in [1] was “inactive”. Besides, the Potency is 0.118 µM (active) in test [5] and 0.166 µM (active) in [6].

As to `O=C(C1CC1)N1CC[C@@H](Cn2c(-c3ccc(-c4ccc5occc5c4)cc3)nc3cnccc32)C1`, in test [1], the Potency result is “inactive”. For the same molecule, in test [5], the Potency is 18.6 µM (active).

Consider `CN(C)c1ccc(C2Nc3ccc4ccccc4c3C3=C2C(=O)CC(C)(C)C3)cc1Br` (stereo not drawn), for which the Potency entry in test [1], in [5] and in test [6] was “inactive” throughout.

Regarding `N#CC[C@H](C1CCCC1)n1cc(-c2ncnc3[nH]ccc23)cn1`, the Potency result in [1] was “inactive”. For the same molecule, the Potency was 16.3 µM (active) and 9.34 µM (active) in test [5]; 18.3 µM (active) and 9.34 µM (active) in test [6].

On to `CC[C@@H](C)[C@H](NC(=O)[C@H](CC1CCCCC1)NC(=O)c1ccno1)C(=O)N1CCC2(CCc3ccccc32)CC1`, for which the Potency entry in [1], in test [2], in test [3], in test [5] and in test [6] was “inactive” throughout.

As to `Cc1ccc(-n2nc(C(C)(C)C)cc2NC(=O)Nc2ccc(OCCN3CCOCC3)c3ccccc23)cc1`, the Potency entry in [1] is “inactive”. Moreover, the Potency in test [2] was 4.9 µM (active); in test [3], 9.77 µM (active); in [5], 23.7 µM (active) and inactive; in test [6], 21.1 µM (active).
